Where a name gives a salt, the structure may show the parent alone. ± gives the uncertainty stated by the source.

The assay relates to NCC-PMP1-C1. Description: cell viability relative to DMSO control; higher = less growth inhibition. Particulars: 10 µM; 72 h. As to the method: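 NCC-PMP1-C1 pseudomyxoma peritonei cells were seeded in 384-well plates coated with Matrigel and MEF (1e4 cells). Viability was read after 72 h by CCK-8 and expressed as % of the DMSO control, mean ± SD of duplicates.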
A word on the cell viability: it is a read-out of living cells in per cent, often relative to untreated cells. Regarding `O=C(O)C1=CO[C@@H](O[C@@H]2O[C@H](CO)[C@@H](O)[C@H](O)[C@H]2O)[C@@H]2C(CO)=CC[C@H]12` [Geniposidic acid], the cell viability worked out at 97.1 ± 2.2%. Consider `O=[n+]1c(CBr)c(CBr)n([O-])c2ccccc21` [Conoidin A], for which the cell viability stood at 112 ± 22%.

Consider `CC(C)C[C@H](NC(=O)[C@H](Cc1ccccc1)NC(=O)c1cnccn1)B(O)O` [Bortezomib (PS-341)], for which the cell viability was -0.129 ± 0.47%. The result for `COc1ccc2[nH]c([S@@+]([O-])Cc3ncc(C)c(OC)c3C)nc2c1` [Esomeprazole Sodium] reads 108 ± 1.5%. The result for `CC1=C(/C=C/C(C)=C/C=C/C(C)=C/C(=O)O)C(C)(C)CCC1` [Tretinoin] reads 129 ± 16%; that for `COc1cc(Nc2ncc(F)c(Nc3ccc4c(n3)N(COP(=O)(O)O)C(=O)C(C)(C)O4)n2)cc(OC)c1OC` [Fostamatinib (R788)], 4.92 ± 3.4%; that for `CC(=O)O[C@H]1C(=O)[C@@]2(C)[C@H]([C@H](OC(=O)c3ccccc3)[C@]3(O)C[C@H](OC(=O)[C@H](O)[C@@H](NC(=O)c4ccccc4)c4ccccc4)C(C)=C1C3(C)C)[C@]1(OC(C)=O)CO[C@@H]1C[C@@H]2O` [Paclitaxel], 81.6 ± 12%. For `C#Cc1cccc(Nc2ncnc3cc(OCCOC)c(OCCOC)cc23)c1` [Erlotinib], the cell viability was found to be 66.7 ± 5.8%. As to `CNC[C@H](O)c1ccc(O)c(O)c1` [Epinephrine Bitartrate], the cell viability was found to be 127 ± 6.3%. On to `CC[C@]1(O)C[C@@H]2CN(CCc3c([nH]c4ccccc34)[C@@](C(=O)OC)(c3cc4c(cc3OC)N(C)[C@H]3[C@@](O)(C(=O)OC)[C@H](OC(C)=O)[C@]5(CC)C=CCN6CC[C@]43[C@@H]65)C2)C1` [Vinblastine sulfate], for which the cell viability worked out at 43.6 ± 2.9%.

(Values after the supplement of paper PMC8877412.)
